Results: PubChem BioAssay (Tox21)
Inconclusive results are not listed. A call without a number means that no potency is given here. Unmarked numbers belong to inactive results. Calls of active or inactive are those of the source. The call rests on the fitted dose curve.

Molecular target: Peroxisome proliferator-activated receptor gamma (Homo sapiens) (UniProt P37231)
Assay: qHTS assay to identify small molecule antagonists of the peroxisome proliferator-activated receptor gamma (PPARg) signaling pathway (AID 743191); further: nearly all actives have a fitted effect of over 30% in size
Conditions: HEK293H PPARg-UAS-bla, beta-lactamase ratio, antagonist, 17 h; series mostly up to 62.6 µM; ratio activity, negative = inhibition: at the top concentration
Text: U.S. Tox21 Program National Center for Advancing Translational Sciences [NCATS] NIH Chemical Genomics Center [NCGC] U.S. Environmental Protection Agency [EPA] National Institutes of Environmental Health Sciences [NIEHS] National Toxicology Program [NTP] U.S. Food and Drug Administration [FDA] Tox21 Assay Overview: The peroxisome proliferator-activated receptors (PPARs) are lipid-activated transcription factors of the nuclear receptor superfamily with three distinct subtypes namely PPAR alpha, PPAR delta (also called PPAR beta) and PPAR gamma (PPARg). All these subtypes heterodimerize with Retinoid X receptor (RXR) and these heterodimers regulate transcription of various genes. PPAR-gamma receptor (glitazone receptor) is involved in the regulation of glucose and lipid metabolism. To identify the compounds that inhibit PPAR-gamma signaling, GeneBLAzer PPAR gamma UAS-bla HEK293H cell line (Invitrogen, Carlsbad, CA, USA) containing a beta-lactamase reporter gene under control of an Upstream Activator Sequence (UAS) was used to screen the Tox21 compound library.
Tox21 Assay Protocol Summary: PPARg-bla cells were dispensed at 3000 cells/6uL/well in 1536-well black wall/clear bottom plates using a Multidrop Combi (Thermo Fisher Scientific, Waltham, MA) dispenser. After the assay plates were incubated at 37C and 5% CO2 for 5 h, 23 nL of compounds dissolved in DMSO, positive controls or DMSO only was transferred to the assay plate by a Pintool station (Kalypsys, San Diego, CA). The assay plates were incubated at 37C for 17 h. After 1 uL of LiveBLAzerTM B/G FRET substrate was added using a Bioraptr Flying Reagent Dispenser (FRD) workstation (Beckman Coulter, Indianapolis, IN, USA), the plates were incubated at room temperature for 1 h, and fluorescence intensity was measured by an Envision plate reader (PerkinElmer, Shelton, CT).
Potency means the concentration at half of the fitted maximal effect.

Chain of Peroxisome proliferator-activated receptor gamma (Homo sapiens) (P37231 whole entry, looked up): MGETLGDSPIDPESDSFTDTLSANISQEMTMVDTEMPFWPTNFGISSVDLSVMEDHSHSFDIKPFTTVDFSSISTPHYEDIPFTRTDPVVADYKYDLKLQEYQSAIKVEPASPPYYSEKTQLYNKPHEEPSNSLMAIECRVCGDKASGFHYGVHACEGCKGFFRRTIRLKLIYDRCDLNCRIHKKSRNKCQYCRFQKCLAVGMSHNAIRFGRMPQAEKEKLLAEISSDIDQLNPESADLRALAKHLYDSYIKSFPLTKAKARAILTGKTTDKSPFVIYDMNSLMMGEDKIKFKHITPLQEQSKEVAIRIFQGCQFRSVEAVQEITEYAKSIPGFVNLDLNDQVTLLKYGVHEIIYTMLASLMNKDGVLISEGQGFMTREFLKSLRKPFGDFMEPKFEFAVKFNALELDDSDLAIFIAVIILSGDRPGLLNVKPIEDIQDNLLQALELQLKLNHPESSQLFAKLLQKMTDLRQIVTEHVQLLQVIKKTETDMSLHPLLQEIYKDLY

| SMILES | Potency | ratio activity, negative = inhibition |
| --- | --- | --- |
| COC(=O)c1sccc1S(=O)(=O)NC(=O)Nc1nc(C)nc(OC)n1 | inactive | – |
| CC(C)NC(C)C | inactive | – |
| COc1ccc(C(CN(C)C)C2(O)CCCCC2)cc1 (stereo not given) | inactive | – |
| CCC(C)(C)c1ccc(O)cc1 | inactive | – |
| ClC1C(Cl)C(Cl)C(Cl)C(Cl)C1Cl (stereo not given) | inactive | – |
| N#CC(Br)Br | – | -6.56% |
| O=[N+]([O-])c1cccc2ccccc12 | inactive | – |
| OCC(O)CO | inactive | – |
| Nc1cccnc1 | – | -1.21% |
| Oc1cc(Cl)ccc1Cl | – | 13% |
| CN(C)C(=O)Nc1ccc(Cl)cc1 | – | 9.53% |
| Oc1ccc(-c2ccccc2)cc1 | 30.5 µM (active) | – |
| CCCCN(CCCC)N=O | – | -3.31% |
| CCCCOCCOP(=O)(OCCOCCCC)OCCOCCCC | inactive | – |
| C=C(C)C(=O)OCC1CO1 (stereo not given) | inactive | – |
| CCN(CC)N=O | inactive | – |
| NNC(=S)NN | – | -1.09% |
| NNC(N)=S | – | -5.47% |
| CC(C)C(=O)OCC(C)(C)C(OC(=O)C(C)C)C(C)C (stereo not given) | – | 9.16% |
| O=C(NC(=O)c1c(F)cccc1F)Nc1ccc(Cl)cc1 | – | 11.7% |

| SMILES | Potency | ratio activity, negative = inhibition |
| --- | --- | --- |
| CC(O)CCO (stereo not given) | – | -0.122% [at 81.1 µM] |
| Cc1ccccc1[N+](=O)[O-] | inactive | – |
| CCCCC(CC)COC(=O)Cl (stereo not given) | – | 6.43% |
| CNC(=O)Oc1cccc2c1OC(C)(C)O2 | – | -10.9% |
| Cc1cccc(N)c1N | inactive | – |
| CCC(CC)Nc1c([N+](=O)[O-])cc(C)c(C)c1[N+](=O)[O-] | – | -20% [at 81.1 µM] |
| CNC(=O)N(C)c1nnc(C(C)(C)C)s1 | inactive | – |
| CCCCNC(=O)n1c(NC(=O)OC)nc2ccccc21 | – | -11.5% |
| C=C(C)[C@H]1Cc2c(ccc3c2O[C@@H]2COc4cc(OC)c(OC)cc4[C@@H]2C3=O)O1 | 13.3 µM (active) | – |
| C#CCOS(=O)OC1CCCCC1Oc1ccc(C(C)(C)C)cc1 (stereo not given) | 43.6 µM (active) | – |
| CCCCC(CC)COC(=O)c1ccc(C(=O)OCC(CC)CCCC)c(C(=O)OCC(CC)CCCC)c1 (stereo not given) | – | 12.1% |
| O=S(=O)(Oc1ccc(Cl)cc1)c1ccc(Cl)cc1 | – | 18.3% |
| Oc1cc(Cl)c(Cl)cc1Cl | inactive | – |
| O=[N+]([O-])c1ccc(O)c([N+](=O)[O-])c1 | – | -21.5% [at 81.1 µM] |
| CCCCCCCCC(=O)NCc1ccc(O)c(OC)c1 | inactive | – |
| COc1ccc(C=O)cc1 | inactive | – |
| CCN(N=O)C(N)=O | inactive | – |
| c1ccc(P(c2ccccc2)c2ccccc2)cc1 | inactive | – |
| O=C(O)CC[N+](=O)[O-] | inactive | – |
| CCCCCCOC(=O)c1ccccc1C(=O)OCCCCCC | inactive | – |
